Molecules are shown by their SMILES. Several values for one entry are separate records, joined by “and”; a condition that tells them apart may be missing. Equal values may be shown once. Results filed as inconclusive are left out. Where a structure was tested more than once in an assay, its records may differ in their call. Activity calls are given as the source filed them. Unless noted, calls follow the shape of the dose curve; as a rule, active = well fitted curve in the direction sought with a large enough effect in the repeat runs; inconclusive = weak or mixed curves; inactive = no such curve, though single readings can be large; an effect the other way counts as inactive or inconclusive.

Assay [1] is described as follows: qHTS assay to identify aromatase inhibitors - cell viability counter screen (AID 743084;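 also: cells stimulated with testosterone during compound exposure; nearly all actives have a fitted effect of over 55% in size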; also: potency is read from the fitted curve at half-maximal effect). (In general: qHTS replaces the single test concentration by a dilution series.)
Assay [2] addresses Aryl hydrocarbon receptor (Homo sapiens) (UniProt P35869). Put plainly: qHTS assay to identify small molecule that activate the aryl hydrocarbon receptor (AhR) signaling pathway (AID 743085). Also: nearly all actives have a fitted effect of over 15% in size. Also: potency is read from the fitted curve at half-maximal effect.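 As to activation: HG2L7.5c1 human HepG2 liver cells with stably integrated DRE-driven firefly reporter; series mostly up to about 70 µM.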 The gist of the method:
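Luminescence read-out: ONE-Glo reagent, 30 min at room temperature, in HG2L7.5c1 HepG2 reporter cells treated 24 h at 37C. Viability was measured beforehand by CellTiter-Fluor fluorescence after 30 min at 37C.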

The nature of assay [3]: qHTS assay to identify small molecule that activate the aryl hydrocarbon receptor (AhR) signaling pathway - cell viability counter screen (AID 743086). Also: nearly all actives have a fitted effect of over 45% in size. Also: potency is read from the fitted curve at half-maximal effect. In a few lines:
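Cytotoxicity counter screen: CellTiter-Fluor signal (30 min, 37 C) in 4000 HepG2 cells/well carrying the DRE-luciferase reporter, following 24 h compound exposure at 37 C.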

Assay [4] concerns the target Peroxisome proliferator-activated receptor gamma (Homo sapiens) (UniProt P37231). The experiment in a line: qHTS assay to identify small molecule agonists of the peroxisome proliferator-activated receptor gamma (PPARg) signaling pathway (AID 743094; active = well fitted activation curve with a large enough effect in the signal ratio in the repeat runs, not every such curve was filed as active; the % refers to the signal ratio). In a few lines: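 Quantitative HTS agonist mode: stable HEK293H line with UAS-beta-lactamase reporter under PPARg control, 17 h compound exposure at 37C, fluorescence after 1 h FRET substrate loading at room temperature.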

For assay [5] the target is unchanged. The experiment in a line: qHTS assay to identify small molecule antagonists of the peroxisome proliferator-activated receptor gamma (PPARg) signaling pathway (AID 743191; calls by dose curve; also: series mostly up to about 63 µM; nearly all actives have a fitted effect of over 30% in size). The gist of the method: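 Beta-lactamase reporter under UAS control in HEK293H PPARg-bla cells; compound treatment 17 h at 37C. Read-out: fluorescence intensity after 1 h room-temperature incubation with LiveBLAzer B/G FRET substrate.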

Assay [6] in a line: qHTS assay to identify small molecule antagonists of the peroxisome proliferator-activated receptor gamma (PPARg) signaling pathway - cell viability counter screen (AID 743194). Also: nearly all actives have a fitted effect of over 55% in size. The gist of the method:
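Viability was measured as CellTiter-Glo luminescence in GeneBLAzer PPARg UAS-bla HEK293H cells. These cells had been exposed 17 h at 37 C to compounds together with rosiglitazone at 50 nM final, with the beta-lactamase readout taken in the same wells.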

Assay [7] is described as follows: qHTS assay for small molecule agonists of the antioxidant response element (ARE) signaling pathway (AID 743202; active = well fitted activation curve with a large enough effect in the signal ratio in the repeat runs, not every such curve was filed as active; the % refers to the signal ratio; also: potency is read from the fitted curve at half-maximal effect). In a few lines:
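An ARE-responsive beta-lactamase gene stably integrated in HepG2 cells serves as reporter. After 5 h plating and 16 h compound incubation at 37 C, fluorescence of the B/G FRET substrate was measured.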

Assay [8] can be described thus: qHTS assay for small molecule agonists of the antioxidant response element (ARE) signaling pathway - cell viability counter screen (AID 743203; calls by dose curve; also: nearly all actives have a fitted effect of over 55% in size; also: potency is read from the fitted curve at half-maximal effect). The gist of the method: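 Seeded at 2,000 cells/well, ARE-bla HepG2 cells were incubated 5 hrs before compound addition. After 16 hrs of treatment at 37C with 5% CO2, CellTiter-Glo reagent was added and luminescence read 30 min later.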

Assay [9] in a line: qHTS assay for small molecule activators of the heat shock response signaling pathway - cell viability counter screen (AID 743209). Also: nearly all actives have a fitted effect of over 50% in size. In a few lines: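 First, HSE-bla HeLa cells were seeded at 1500 cells/well and kept overnight at 37 C. Next, compounds were pinned in and incubated 5 h. After the FRET substrate step, CellTiter-Glo was added and luminescence read 30 min later.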

Assay [10] in a line: qHTS assay for small molecule activators of the heat shock response signaling pathway (AID 743210; active = well fitted activation curve with a large enough effect in the signal ratio in the repeat runs, with a control signal flat, not every such curve was filed as active; the % refers to the signal ratio;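 also: HeLa cells with beta-lactamase reporter driven by heat shock elements; series mostly up to about 63 µM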). The gist of the method:
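In HSE-bla HeLa cells, 5 h compound incubation (37 C) precedes addition of LiveBLAzer B/G substrate; after 2.5 h at room temperature, fluorescence intensity indicates reporter induction.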

The nature of assay [11]: qHTS assay to identify small molecule agonists of the peroxisome proliferator-activated receptor delta (PPARd) signaling pathway - cell viability counter screen (AID 743211). Also: nearly all actives have a fitted effect of over 55% in size. The gist of the method:
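Read-out: CellTiter-Glo luminescence, 30 min RT, measured in the same wells as the beta-lactamase reporter. Cells: GeneBLAzer PPAR delta UAS-bla HEK293H, 3000 cells/well, compound exposure 17 h at 37C.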

Assay [12] in a line: qHTS assay to identify small molecule antagonists of the peroxisome proliferator-activated receptor delta (PPARd) signaling pathway - cell viability counter screen (AID 743213). Also: nearly all actives have a fitted effect of over 50% in size. The gist of the method:
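Agonist-stimulated (L165041, 300 nM final) HEK293H PPARd UAS-bla cells are exposed to compounds for 17 h at 37 C, and ATP-based luminescence (CellTiter-Glo) from the same wells reports cytotoxicity.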

Assay [13] is described as follows: qHTS assay to identify small molecule antagonists of the farnesoid-X-receptor (FXR) signaling pathway - cell viability counter screen (AID 743221; active = well fitted cell-killing curve with a large enough effect in the repeat runs, not every such curve was filed as active; also: nearly all actives have a fitted effect of over 50% in size). The gist of the method:
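HEK 293T FXR-bla cells, 5 h pre-incubation; compound + CDCA 50 uM final, 16 h, 37 C; beta-lactamase FRET read first, then CellTiter-Glo luminescence, 30 min RT.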

For assay [14], the target named is Vitamin D3 receptor (Homo sapiens) (UniProt P11473). Put plainly: qHTS assay to identify small molecule agonists of the vitamin D receptor (VDR) signaling pathway (AID 743222; calls by dose curve). In a few lines:
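Quantitative HTS agonist-mode screen: compounds in DMSO were pin-transferred onto VDR-bla cells and incubated 16 h at 37C, 5% CO2. Reporter activity was detected with LiveBLAzer B/G FRET substrate after 2 h at room temperature.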

For assay [15] the target is unchanged. Put plainly: qHTS assay to identify small molecule antagonists of the vitamin D receptor (VDR) signaling pathway (AID 743223; active = well fitted inhibition curve with a large enough effect in the signal ratio in the repeat runs, not every such curve was filed as active; the % refers to the signal ratio). In a few lines: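 Beta-lactamase reporter read-out: FRET substrate fluorescence after 2 h at room temperature, following 16 h exposure of VDR-bla cells to test compound plus 3 nM (final) 1alpha,25-dihydroxyvitamin D3 agonist at 37C.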

The target in assay [16] is Peroxisome proliferator-activated receptor delta (Homo sapiens) (UniProt Q03181). Put plainly: qHTS assay to identify small molecule agonists of the peroxisome proliferator-activated receptor delta (PPARd) signaling pathway (AID 743212; calls by dose curve). The gist of the method:
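HEK293H UAS-bla reporter cells, human PPARd system; compounds delivered in DMSO after 5 h plating, then at 37 C. Beta-lactamase FRET read, 2 h RT substrate step.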

The target is the same in assay [17]. The experiment in a line: qHTS assay to identify small molecule antagonists of the peroxisome proliferator-activated receptor delta (PPARd) signaling pathway (AID 743215; active = well fitted inhibition curve with a large enough effect in the signal ratio in the repeat runs, not every such curve was filed as active; the % refers to the signal ratio; also: series mostly up to about 62 µM). In a few lines: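 Inhibition of L165041-driven (300 nM final) PPARd signaling is scored in HEK293H UAS-bla cells. Exposure lasts 17 h at 37 C; beta-lactamase activity is then read by FRET substrate fluorescence after 2 h at room temperature.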

Assay [18] can be described thus: qHTS assay to identify small molecule agonists of the farnesoid-X-receptor (FXR) signaling pathway - cell viability counter screen (AID 743218). Also: nearly all actives have a fitted effect of over 45% in size. In a few lines:
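Cytotoxicity counter-screen run in parallel, same wells: FXR-UAS-bla HEK 293T cells dosed 16 h at 37 C, viability read by CellTiter-Glo luminescence after 30 min at room temperature.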

Assay [19] addresses Bile acid receptor (Homo sapiens) (UniProt Q96RI1). Put plainly: qHTS assay to identify small molecule agonists of the farnesoid-X-receptor (FXR) signaling pathway (AID 743220; active = well fitted activation curve with a large enough effect in the signal ratio in the repeat runs, not every such curve was filed as active; the % refers to the signal ratio). The gist of the method:
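Beta-lactamase reporter under UAS control in GeneBLAzer FXR HEK 293T cells (5000/well) measured with LiveBLAzer FRET substrate after 2 h at room temperature. Compound exposure lasted 16 h at 37C.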

The target is the same in assay [20]. Put plainly: qHTS assay to identify small molecule antagonists of the farnesoid-X-receptor (FXR) signaling pathway (AID 743217; active = well fitted inhibition curve with a large enough effect in the signal ratio in the repeat runs, not every such curve was filed as active; the % refers to the signal ratio). The gist of the method:
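Antagonist mode against 50 uM (final) chenodeoxycholic acid stimulation in FXR-bla HEK 293T cells, 16 h at 37 °C. Inhibition detected as reduced beta-lactamase activity via LiveBLAzer B/G FRET fluorescence after 2 h at room temperature.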

Sequence of Peroxisome proliferator-activated receptor delta (Homo sapiens) (Q03181 whole entry, looked up): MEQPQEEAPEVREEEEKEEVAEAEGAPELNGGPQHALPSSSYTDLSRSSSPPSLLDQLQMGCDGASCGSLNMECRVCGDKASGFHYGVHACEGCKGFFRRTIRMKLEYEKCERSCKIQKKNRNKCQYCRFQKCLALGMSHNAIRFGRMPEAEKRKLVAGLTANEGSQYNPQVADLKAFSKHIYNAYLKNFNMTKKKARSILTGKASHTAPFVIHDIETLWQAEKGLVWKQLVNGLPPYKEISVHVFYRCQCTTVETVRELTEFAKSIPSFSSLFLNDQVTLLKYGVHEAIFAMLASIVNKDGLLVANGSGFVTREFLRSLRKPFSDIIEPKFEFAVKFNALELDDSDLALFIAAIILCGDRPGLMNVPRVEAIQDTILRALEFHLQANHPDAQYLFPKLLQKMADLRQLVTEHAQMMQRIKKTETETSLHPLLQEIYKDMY
Sequence of Vitamin D3 receptor (Homo sapiens) (P11473 whole entry, looked up): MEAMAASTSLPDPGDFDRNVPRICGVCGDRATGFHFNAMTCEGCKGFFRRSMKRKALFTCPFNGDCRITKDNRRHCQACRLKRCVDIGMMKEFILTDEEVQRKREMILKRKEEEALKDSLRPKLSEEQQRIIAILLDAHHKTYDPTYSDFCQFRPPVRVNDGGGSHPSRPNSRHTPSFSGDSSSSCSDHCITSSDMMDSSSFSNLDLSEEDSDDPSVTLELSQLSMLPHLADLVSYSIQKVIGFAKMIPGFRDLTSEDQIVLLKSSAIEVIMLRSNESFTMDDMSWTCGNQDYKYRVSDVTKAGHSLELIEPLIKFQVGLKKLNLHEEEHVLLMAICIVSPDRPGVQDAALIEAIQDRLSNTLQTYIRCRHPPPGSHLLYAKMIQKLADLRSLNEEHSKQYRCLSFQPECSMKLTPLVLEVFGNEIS
Sequence of Aryl hydrocarbon receptor (Homo sapiens) (P35869 whole entry, looked up): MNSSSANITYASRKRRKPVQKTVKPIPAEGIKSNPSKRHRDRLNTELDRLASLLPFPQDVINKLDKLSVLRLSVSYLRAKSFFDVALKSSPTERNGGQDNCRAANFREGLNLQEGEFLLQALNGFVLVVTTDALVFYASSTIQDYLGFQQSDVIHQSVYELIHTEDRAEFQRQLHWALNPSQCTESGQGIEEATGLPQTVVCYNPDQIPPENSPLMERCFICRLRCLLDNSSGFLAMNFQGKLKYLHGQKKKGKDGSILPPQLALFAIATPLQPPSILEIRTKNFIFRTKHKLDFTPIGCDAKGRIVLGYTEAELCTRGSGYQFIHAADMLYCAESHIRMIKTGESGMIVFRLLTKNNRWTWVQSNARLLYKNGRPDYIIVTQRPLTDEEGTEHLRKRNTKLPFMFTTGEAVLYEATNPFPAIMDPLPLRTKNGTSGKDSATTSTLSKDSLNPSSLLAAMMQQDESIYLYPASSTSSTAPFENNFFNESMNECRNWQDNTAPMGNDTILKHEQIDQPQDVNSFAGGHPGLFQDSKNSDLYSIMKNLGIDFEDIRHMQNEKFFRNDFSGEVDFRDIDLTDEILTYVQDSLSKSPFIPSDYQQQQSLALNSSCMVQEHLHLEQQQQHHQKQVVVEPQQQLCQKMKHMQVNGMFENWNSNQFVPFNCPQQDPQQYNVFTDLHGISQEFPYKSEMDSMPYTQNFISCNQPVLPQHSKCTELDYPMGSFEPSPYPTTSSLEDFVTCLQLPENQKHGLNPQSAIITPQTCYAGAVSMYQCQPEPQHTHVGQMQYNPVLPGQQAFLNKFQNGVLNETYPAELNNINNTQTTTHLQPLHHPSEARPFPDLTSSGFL
Sequence of Peroxisome proliferator-activated receptor gamma (Homo sapiens) (P37231 whole entry, looked up): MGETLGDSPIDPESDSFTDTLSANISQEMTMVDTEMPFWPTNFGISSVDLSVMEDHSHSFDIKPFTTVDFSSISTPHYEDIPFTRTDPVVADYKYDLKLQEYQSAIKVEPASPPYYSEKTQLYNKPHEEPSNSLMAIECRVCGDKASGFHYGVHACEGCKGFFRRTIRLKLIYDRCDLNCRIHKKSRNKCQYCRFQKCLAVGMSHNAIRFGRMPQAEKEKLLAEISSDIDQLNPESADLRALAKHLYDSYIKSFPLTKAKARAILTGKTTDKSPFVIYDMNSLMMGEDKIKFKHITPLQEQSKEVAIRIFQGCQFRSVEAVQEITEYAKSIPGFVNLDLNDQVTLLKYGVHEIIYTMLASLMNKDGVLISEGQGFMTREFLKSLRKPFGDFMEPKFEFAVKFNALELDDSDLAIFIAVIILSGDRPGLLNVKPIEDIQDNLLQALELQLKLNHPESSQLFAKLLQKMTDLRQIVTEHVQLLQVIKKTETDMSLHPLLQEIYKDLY
Sequence of Bile acid receptor (Homo sapiens) (Q96RI1 whole entry, looked up): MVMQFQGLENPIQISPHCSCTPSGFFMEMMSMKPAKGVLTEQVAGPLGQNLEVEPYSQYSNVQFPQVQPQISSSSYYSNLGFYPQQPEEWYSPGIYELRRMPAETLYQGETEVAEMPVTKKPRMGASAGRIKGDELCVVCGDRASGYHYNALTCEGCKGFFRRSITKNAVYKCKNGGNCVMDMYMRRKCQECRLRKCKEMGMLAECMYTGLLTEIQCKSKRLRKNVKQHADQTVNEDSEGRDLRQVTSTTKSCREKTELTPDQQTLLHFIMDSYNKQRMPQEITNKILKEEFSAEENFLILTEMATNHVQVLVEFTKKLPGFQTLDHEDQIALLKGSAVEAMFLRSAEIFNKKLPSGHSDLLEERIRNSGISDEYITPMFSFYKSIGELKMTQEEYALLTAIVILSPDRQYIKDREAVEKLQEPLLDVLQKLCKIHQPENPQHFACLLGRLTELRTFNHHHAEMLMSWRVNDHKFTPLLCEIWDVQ

As to `C1CNCCN1`, the Potency result in [1], in [2], in assay [3], in assay [4], in assay [5] and in assay [6] was “inactive” each time. The Potency result in assay [7], in [8], in [11], in [12] and in assay [15] was “inactive” in each case. Besides, the compound was called inactive in [9], in assay [10], in [13] and in assay [14].

In the case of `O=[N+]([O-])c1ccc(O)cc1`, the Potency in [1] was 63.5 µM (active); in [3] it was 54.5 µM (active) and inactive. Moreover, the Potency entry in assay [2], in assay [4], in assay [6], in [7], in assay [8] and in assay [11] was “inactive” throughout. In addition, the Potency entry in assay [12], in assay [18] and in [15] was “inactive” each time. Further, the compound was classed as inactive in assay [9], in [10], in assay [16], in assay [17], in assay [13] and in assay [14].

Take `NC(=O)N/N=C/c1ccc([N+](=O)[O-])o1`: the Potency entry in assay [1], in assay [4], in assay [6], in assay [11], in [12] and in [18] was “inactive” throughout. Also, the Potency result in assay [15] is “inactive”. Also, the Potency result in assay [2] is “inactive and 19.3 µM (active)”; in assay [3], “inactive and 62.9 µM [cytotoxic] (active)”; in [7], “inactive and 11.9 µM (active)”; in assay [8] it was “inactive and 54.5 µM (active)”. Further, the result in [9], in assay [10], in [16], in assay [13] and in [14] was inactive.

`C[C@]12CC[C@@H]3c4ccc(O)cc4C[C@@H](CCCCCCCCCS(=O)CCCC(F)(F)C(F)(F)F)[C@H]3[C@@H]1CC[C@@H]2O` (some centres undefined): the Potency result in [1], in [2], in [3], in assay [4], in assay [5] and in assay [6] was “inactive” each time. Further, the Potency result in [8], in assay [18] and in assay [15] was “inactive” each time. Besides, the result in assay [9], in assay [10], in [16], in assay [17], in assay [19] and in assay [13] was inactive. Also, the compound was classed as inactive in [14].

As for `CCN1CCCC1=O`, the Potency result in assay [1], in assay [2], in assay [3], in assay [4], in [5] and in assay [6] was “inactive” throughout. The Potency result in assay [7], in assay [8], in assay [11], in assay [12], in [20] and in [15] was “inactive” each time. The call in [9], in [10], in [19], in [13] and in [14] was inactive.

`CC(=O)Oc1ccccc1C(=O)O`: the Potency result in assay [1], in assay [2], in [3], in assay [4], in [5] and in [6] was “inactive” throughout. For the same compound, the Potency result in assay [7], in assay [8], in assay [11], in assay [12] and in assay [15] was “inactive” in each case. Besides, the result in [9], in [13] and in [14] was inactive.

Turning to `CCCCCCCC(=O)OCC(O)CO` (centres undefined), the Potency entry in assay [1], in assay [2], in assay [3], in assay [4], in assay [6] and in [7] was “inactive” in each case. Further, the Potency result in assay [8], in [11] and in [12] was “inactive” in each case. Moreover, the outcome in assay [9], in assay [10], in assay [16], in assay [17] and in [13] was inactive.

For the origin of these results see PubChem BioAssay (Tox21).
